SMILES strings stand for the structures. Where “and” joins values, the source holds several entries; their conditions need not be identical. Equal entries are not always repeated. In all, about 40,000 compounds went through this assay and about 1,400 (3.5%) were called active.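 How the source made its calls: active means any of four per-well response measures lying three or more SD from its plate-wide compound average, in either direction; inactive means the rest, inconclusive results apart.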 This excerpt belongs to a sample that is enriched for actives.

The target of the assay is Voltage-dependent calcium channel gamma-2 subunit (Mus musculus) + Glutamate receptor 2 (Rattus norvegicus) (UniProt O88602+P19491). Nature of the assay: AMPAR-TARP gamma-2 complex positive or negative modulation – cell-based, membrane potential dye, primary screen (AID 1259245). The following applies: HEK293 GluA2+stargazin, membrane potential dye (FDSS), glutamate EC50, at 30 µM, hits were called plate by plate, in both directions; compound max-min signal: compound-alone response (agonism); glutamate slope, % of max: measured here: glutamate response slope, % max.
Voltage-dependent calcium channel gamma-2 subunit (Mus musculus) + Glutamate receptor 2 (Rattus norvegicus), sequence (O88602 whole entry, looked up): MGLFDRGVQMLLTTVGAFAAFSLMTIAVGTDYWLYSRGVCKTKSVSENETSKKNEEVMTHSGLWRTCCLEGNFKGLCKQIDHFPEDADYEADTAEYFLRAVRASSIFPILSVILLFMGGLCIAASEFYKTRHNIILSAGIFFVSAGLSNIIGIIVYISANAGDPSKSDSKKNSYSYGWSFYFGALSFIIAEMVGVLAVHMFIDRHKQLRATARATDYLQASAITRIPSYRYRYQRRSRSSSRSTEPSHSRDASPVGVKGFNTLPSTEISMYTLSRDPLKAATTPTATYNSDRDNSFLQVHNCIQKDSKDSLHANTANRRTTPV
Voltage-dependent calcium channel gamma-2 subunit (Mus musculus) + Glutamate receptor 2 (Rattus norvegicus), sequence (P19491 whole entry, looked up): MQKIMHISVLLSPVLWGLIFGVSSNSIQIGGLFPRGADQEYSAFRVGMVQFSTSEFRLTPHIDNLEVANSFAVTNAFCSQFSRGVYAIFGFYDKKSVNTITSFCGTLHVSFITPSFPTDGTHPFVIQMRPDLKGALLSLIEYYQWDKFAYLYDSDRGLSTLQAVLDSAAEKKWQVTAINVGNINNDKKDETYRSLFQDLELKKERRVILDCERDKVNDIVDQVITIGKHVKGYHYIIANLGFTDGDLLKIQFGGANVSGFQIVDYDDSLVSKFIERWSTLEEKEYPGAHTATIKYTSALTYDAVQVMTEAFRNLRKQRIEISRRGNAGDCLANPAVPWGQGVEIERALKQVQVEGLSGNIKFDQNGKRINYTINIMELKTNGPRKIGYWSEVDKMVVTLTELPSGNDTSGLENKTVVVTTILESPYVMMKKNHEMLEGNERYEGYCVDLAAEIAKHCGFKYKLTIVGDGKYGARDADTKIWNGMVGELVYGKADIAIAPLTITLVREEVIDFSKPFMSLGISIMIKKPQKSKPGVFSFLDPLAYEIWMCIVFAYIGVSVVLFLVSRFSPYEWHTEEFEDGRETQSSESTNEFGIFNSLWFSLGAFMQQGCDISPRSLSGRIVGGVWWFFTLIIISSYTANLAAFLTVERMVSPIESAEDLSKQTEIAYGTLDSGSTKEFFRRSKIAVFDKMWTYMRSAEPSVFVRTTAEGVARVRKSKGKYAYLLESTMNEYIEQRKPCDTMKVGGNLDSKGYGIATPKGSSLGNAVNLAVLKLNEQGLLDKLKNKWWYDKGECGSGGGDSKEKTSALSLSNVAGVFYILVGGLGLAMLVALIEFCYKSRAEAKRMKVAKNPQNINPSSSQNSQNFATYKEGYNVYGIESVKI
For `CC(=O)N1CCN(c2ccnc3c2c(=O)n(CC(=O)NCc2ccco2)c(=O)n3C)CC1`, the compound max-min signal stood at 0.103; the glutamate response, % of max is 49.5% (inactive); the glutamate slope, % of max is 74.3%.

Take `COc1ccc(NC(=O)C(=O)NCC2CCN(C)CC2)c(OC)c1`: the compound max-min signal is 0.0817; the glutamate response, % of max is 43.1% (inactive); the glutamate slope, % of max was found to be 70.1%.

Regarding `O=S(=O)(NCC(O)c1ccsc1)c1cccs1` (stereo not given), the compound max-min signal is 0.105; the glutamate response, % of max is 47.4% (inactive); the glutamate slope, % of max was 63.3%.

On to `O=S(=O)(c1ccc(C2CCCCC2)cc1)N1CCC(Cc2ccccc2)CC1`, for which the compound max-min signal amounted to 0.0564; the glutamate response, % of max was 25.6% (inactive); the glutamate slope, % of max came to 44.4%.

As to `COc1nn(C)cc1C(=O)NCCN1CCN(S(C)(=O)=O)CC1`, the compound max-min signal worked out at 0.0954; the glutamate response, % of max is 49.7% (inactive); the glutamate slope, % of max was determined as 63.9%.

Turning to `O=C(NCC1CCN(Cc2ccsc2)CC1)C(=O)Nc1ccon1`, the compound max-min signal is 0.08; the glutamate response, % of max is 38.4% (inactive); the glutamate slope, % of max is 57.1%.

On to `O=C(Nc1cc(-c2ccco2)nn1-c1nc(-c2ccccc2)cc(=O)[nH]1)c1ccco1`, for which the compound max-min signal was determined as 0.115; the glutamate response, % of max is 35.5% (inactive); the glutamate slope, % of max turned out to be 53.1%.

As to `Cc1ccc([N+](=O)[O-])cc1NC(=O)C(=O)NCC(c1cccs1)N(C)C` (stereo not given), the compound max-min signal was found to be 0.155; the glutamate response, % of max was 57.6% (inactive); the glutamate slope, % of max amounted to 83.7%.

As to `COC(=O)N1CCC(CNC(=O)c2ccc(F)cc2)CC1`, the compound max-min signal worked out at 0.0851; the glutamate response, % of max is 46.6% (inactive); the glutamate slope, % of max turned out to be 66.5%.

With `COc1ccc(SCC(=O)Nc2sc3c(c2C(N)=O)CCN(C(C)=O)C3)cc1`, the compound max-min signal worked out at 0.106; the glutamate response, % of max is 34.1% (inactive); the glutamate slope, % of max stood at 58.5%.

For the molecule `COc1ccc(-n2nc3c(c2NC(=O)C(=O)N2CCCCC2)CSC3)cc1`, the compound max-min signal turned out to be 0.0721; the glutamate response, % of max is 33.6% (active); the glutamate slope, % of max was found to be 59.2%.

For the molecule `COC(=O)c1c(NC(=O)CC2NCCNC2=O)sc(C)c1C` (stereo not given), the compound max-min signal is 0.0942; the glutamate response, % of max is 53% (active); the glutamate slope, % of max is 55.8%.

Regarding `CCOc1ccc(-c2ccc(=O)n(CCCC(=O)Nc3cc(Cl)ccc3OC)n2)cc1`, the compound max-min signal was 0.0223; the glutamate response, % of max was 14.7% (inactive); the glutamate slope, % of max was found to be 28.2%.

As for `COCc1cnc2c(c1SCc1ccc(Br)cc1)c(=O)n(C)c(=O)n2C`, the compound max-min signal is 0.0342; the glutamate response, % of max was 27% (inactive); the glutamate slope, % of max was 47.1%.

Consider `O=C(c1ccc(Cl)s1)N1CCC(c2ccsc2)CC1`, for which the compound max-min signal was 0.0754; the glutamate response, % of max is 43.8% (inactive); the glutamate slope, % of max is 57%.

As to `CCc1ccc(NC(=O)Cn2c(=O)c3c(N4CCN(C(C)=O)CC4)ccnc3n(C)c2=O)cc1`, the compound max-min signal came out at 0.159; the glutamate response, % of max was 32.2% (active); the glutamate slope, % of max came to 55.8%.

As to `Cc1[nH]c(=O)[nH]c(=O)c1CC(=O)N1CCN(S(C)(=O)=O)CC1`, the compound max-min signal was determined as 0.153; the glutamate response, % of max was 46.3% (inactive); the glutamate slope, % of max was 86.1%.

On to `O=C(Cc1csc(NC(=O)c2ccc(=O)[nH]c2)n1)NCCC1=CCCCC1`, for which the compound max-min signal turned out to be 0.0625; the glutamate response, % of max was 14.3% (inactive); the glutamate slope, % of max was determined as 44.1%.

Take `CC(C)NC(=O)Nc1ccc(CN2CCN(C)CC2)cc1`: the compound max-min signal was found to be 0.107; the glutamate response, % of max is 37% (inactive); the glutamate slope, % of max stood at 57.1%.

As to `O=S(=O)(CCCOc1ccc(F)cc1)NCCCc1ccccc1`, the compound max-min signal was 0.118; the glutamate response, % of max was 50.6% (inactive); the glutamate slope, % of max came out at 66.1%.

Take `Cc1nn(C2CCS(=O)(=O)C2)c2nc(-c3ccccc3)cc(C(=O)Nc3ccc(F)cc3F)c12` (stereo not given): the compound max-min signal was 0.0886; the glutamate response, % of max was 43% (inactive); the glutamate slope, % of max worked out at 54.9%.

In the case of `O=C(NCCNc1ccc(Nc2ccncc2)nn1)c1cccc2ccccc12`, the compound max-min signal was determined as 0.274; the glutamate response, % of max was 30.8% (inactive); the glutamate slope, % of max was determined as 57.7%.

Take `CCOCCn1c(=O)c2c(nc3n2CCCN3c2ccc(Br)cc2)n(C)c1=O`: the compound max-min signal came to 0.127; the glutamate response, % of max is 46.2% (inactive); the glutamate slope, % of max was 67.4%.

For `CCCCCOc1cccc(C(=O)Nc2ccc(S(=O)(=O)Nc3nnc(CC)s3)cc2)c1`, the compound max-min signal is 0.112; the glutamate response, % of max was 38.7% (inactive); the glutamate slope, % of max is 62.1%.

As for `COc1ccc(CN(CC(=O)N(C)c2ccccc2)S(=O)(=O)c2cccnc2)cc1`, the compound max-min signal amounted to 0.128; the glutamate response, % of max is 30.9% (inactive); the glutamate slope, % of max was 52.8%.

For `Cc1c(Cl)ccc2sc(N(Cc3ccccn3)C(=O)Cc3ccc(S(C)(=O)=O)cc3)nc12`, the compound max-min signal is 0.0569; the glutamate response, % of max was 22.1% (inactive); the glutamate slope, % of max was 54.5%.

As for `COc1ccc(S(=O)(=O)NCC(c2ccc(C)cc2)N2CCN(C)CC2)cc1OC` (stereo not given), the compound max-min signal is 0.0672; the glutamate response, % of max is 37.4% (inactive); the glutamate slope, % of max was 55.5%.

For `Cc1ccc(NC(=O)c2ccc(S(=O)(=O)N3CCCC3)cc2)c(C(=O)c2ccccc2)c1`, the compound max-min signal came to 0.117; the glutamate response, % of max was 44% (inactive); the glutamate slope, % of max came to 65.3%.

Regarding `CCS(=O)(=O)N1CCCc2cc(NS(=O)(=O)c3cc(C)c(OC)c(C)c3)ccc21`, the compound max-min signal was found to be 0.0675; the glutamate response, % of max was 32.7% (active); the glutamate slope, % of max worked out at 46.4%.

In the case of `COC(=O)c1cc(OC)c(OC)cc1NC(=O)c1cc(C)oc1C`, the compound max-min signal was 0.112; the glutamate response, % of max was 34.9% (inactive); the glutamate slope, % of max came out at 55.7%.

In the case of `Cc1c(-c2ccccc2)c(=O)oc2c3c(ccc12)OCN(Cc1cccnc1)C3`, the compound max-min signal was found to be 0.117; the glutamate response, % of max was 15.5% (inactive); the glutamate slope, % of max is 35%.

Regarding `COc1ccc(NC(=O)CCc2sc(C)nc2-c2cccs2)cc1OC`, the compound max-min signal worked out at 0.123; the glutamate response, % of max was 37.8% (inactive); the glutamate slope, % of max was determined as 60.9%.

As to `Cc1cc(C(=O)O)c2cccc(Cl)c2n1`, the compound max-min signal is 0.0395 and 0.0789; the glutamate response, % of max was 80.9% (inactive) and 28.3% (inactive); the glutamate slope, % of max was 99.3% and 46.1%.

In the case of `CC(=O)c1ccc(C(=O)Nc2sc3c(c2-c2nc4ccccc4s2)CCN(C)C3)cc1`, the compound max-min signal is 0.226; the glutamate response, % of max is 65.6% (active); the glutamate slope, % of max worked out at 85%.

On to `CCCc1ccc(C(=O)NCC(C)(O)COC)cc1` (stereo not given), for which the compound max-min signal is 0.117; the glutamate response, % of max was 37.6% (inactive); the glutamate slope, % of max was 59.3%.

As for `Cn1nc(NC(=O)c2ccc3c(c2)OCO3)c2c1NC(=O)CC2c1cccs1` (stereo not given), the compound max-min signal turned out to be 0.101; the glutamate response, % of max is 34.8% (inactive); the glutamate slope, % of max was determined as 53.9%.

For `CCOC(=O)c1ccc(NC(=O)c2cccnc2)cc1`, the compound max-min signal was determined as 0.0638; the glutamate response, % of max was 27.5% (inactive); the glutamate slope, % of max stood at 53.7%.

For the molecule `COc1ccc(NC(=O)COc2ccccc2F)cc1N1CCCCC1=O`, the compound max-min signal turned out to be 0.0429; the glutamate response, % of max is 20.8% (inactive); the glutamate slope, % of max is 35.3%.

Regarding `CCOC(=O)c1csc(NC(=O)c2cc(C)no2)n1`, the compound max-min signal was determined as 0.211; the glutamate response, % of max is 21.3% (active); the glutamate slope, % of max turned out to be 37.1%.

For `Cc1ccc(C(=O)Nc2cccc(N3CCCC3=O)c2)cc1[N+](=O)[O-]`, the compound max-min signal was 0.195; the glutamate response, % of max is 33.5% (active); the glutamate slope, % of max worked out at 54.6%.

Turning to `Cc1ccc(-n2ncc3c(=O)n(CC(=O)N4CCOCC4)cnc32)cc1C`, the compound max-min signal turned out to be 0.0678; the glutamate response, % of max was 29.7% (inactive); the glutamate slope, % of max was determined as 52.9%.

Regarding `Cc1cnc2c(c1NCCc1ccc(S(N)(=O)=O)cc1)c(=O)n(C)c(=O)n2C`, the compound max-min signal is 0.167; the glutamate response, % of max is 32.2% (active); the glutamate slope, % of max came out at 50%.

As to `Cc1nc(-c2ccccc2)sc1C(=O)NCCOc1ccc2nnc(-c3ccccc3)n2n1`, the compound max-min signal amounted to 0.0398; the glutamate response, % of max is 37.1% (inactive); the glutamate slope, % of max worked out at 49.7%.

With `CCOC(=O)c1csc(NC(=O)Cn2cnc(C)cc2=O)n1`, the compound max-min signal turned out to be 0.0863; the glutamate response, % of max was 36.3% (inactive); the glutamate slope, % of max is 51.4%.

On to `COc1ccc(OC)c2sc(N(CCN3CCOCC3)C(=O)c3cccs3)nc12`, for which the compound max-min signal stood at 0.221; the glutamate response, % of max was 45.8% (inactive); the glutamate slope, % of max came out at 65.3%.

For the molecule `COc1ccc(NC(C)=O)cc1NC(=O)c1ccc(=O)[nH]n1`, the compound max-min signal is 0.159; the glutamate response, % of max was 38.5% (active); the glutamate slope, % of max was determined as 57.1%.

Consider `CCC(C)NC(=O)/C=C/c1cc(OC)ccc1OC` (stereo not given), for which the compound max-min signal was 0.0444 and 0.0831; the glutamate response, % of max is 100% (inactive) and 35.1% (inactive); the glutamate slope, % of max was 112% and 48.5%.

As to `O=C(CCCn1nc(-c2ccc(Cl)cc2)ccc1=O)Nc1ccc(F)c(F)c1`, the compound max-min signal was determined as 0.175; the glutamate response, % of max was 35.4% (inactive); the glutamate slope, % of max stood at 51.5%.

Regarding `O=C(NCCN1CCOC(c2ccccc2)C1)c1c(F)cccc1F` (stereo not given), the compound max-min signal turned out to be 0.0396; the glutamate response, % of max was 14.5% (inactive); the glutamate slope, % of max is 32.8%.

For the molecule `COC(=O)N1CCC(CNS(=O)(=O)c2ccc(OC(F)(F)F)cc2)CC1`, the compound max-min signal came out at 0.114; the glutamate response, % of max was 39.2% (inactive); the glutamate slope, % of max worked out at 61.1%.

The record behind these values is PubChem BioAssay AID1259245 (Vanderbilt High Throughput Screening Facility, 2017).
